Assay results as given in ChEMBL document CHEMBL3433997, “St. Jude Leishmania screening dataset” (2016).
Several values for one entry are separate records, joined by “and”; a condition that tells them apart may be missing. Identical values can stand only once.

Columns and labels:
Assay type in all cases: functional
[1] = target: Solute carrier family 2, facilitated glucose transporter member 1 (Homo sapiens) (UniProt P11166); experiment: ST_JUDE_LEISH: Cytotoxicity at 2uM final concentration against transgenic Leishmania Mexicana promastigotes LmGLUT1 that are glucose transport deficient and complemented with the human glucose transporter GLUT1. Activity is measured by DNA content using SYBR green in vitro
Sequence of Solute carrier family 2, facilitated glucose transporter member 1 (Homo sapiens) (P11166 whole entry): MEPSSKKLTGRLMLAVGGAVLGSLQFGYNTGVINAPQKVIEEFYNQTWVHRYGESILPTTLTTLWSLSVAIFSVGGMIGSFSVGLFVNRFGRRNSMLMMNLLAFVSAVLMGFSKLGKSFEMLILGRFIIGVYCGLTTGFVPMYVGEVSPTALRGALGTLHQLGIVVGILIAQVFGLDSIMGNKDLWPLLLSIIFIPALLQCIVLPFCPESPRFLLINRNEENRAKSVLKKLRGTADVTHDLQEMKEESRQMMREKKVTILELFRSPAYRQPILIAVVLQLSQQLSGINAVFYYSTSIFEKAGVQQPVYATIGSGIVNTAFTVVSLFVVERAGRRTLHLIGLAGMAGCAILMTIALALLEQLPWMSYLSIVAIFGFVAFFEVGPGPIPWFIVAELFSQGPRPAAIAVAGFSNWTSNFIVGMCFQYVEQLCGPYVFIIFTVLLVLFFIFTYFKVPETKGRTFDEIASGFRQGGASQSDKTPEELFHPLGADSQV

[2] = target: Hexose transporter 1 (Plasmodium falciparum) (UniProt O97467); experiment: ST_JUDE_LEISH: Cytotoxicity at 2uM final concentration against transgenic Leishmania Mexicana promastigotes LmPfHT that are glucose transport deficient and complemented with the Plasmodium falciparum hexose transporter. Activity is measured by DNA content using SYBR green in vitro
[3] = target: Glucose transporter (Leishmania mexicana) (UniProt O61059); experiment: ST_JUDE_LEISH: Cytotoxicity at 2uM final concentration against transgenic Leishmania Mexicana promastigotes LmGT2 that are glucose transport deficient and complemented with the L. Mexicana glucose transporter 2. Activity is measured by DNA content using SYBR green in vitro

Compound | inhibition [1] | inhibition [2] | inhibition [3]
CS(=O)(=O)c1ccc(CNCc2ccc(-c3ccc(-c4nc5cc(F)ccc5[nH]4)s3)cc2)cc1 | 11.6% | 10.9% | 8.75%
O=C(NCCc1cccc(F)c1)c1cc(Br)cc(N2CCN(c3ccncc3)CC2)c1 | 6.76% | 5.57% | 3.44%
O=C(CCc1cccnc1)Nc1cccc(-c2ccc(-c3nc4cc(C(F)(F)F)ccc4[nH]3)s2)c1 | -0.82% | 1.89% | 2.16%
O=C1COc2ccc(S(=O)(=O)N3CCC[C@@H]3CCN3CCC(c4c[nH]c5cnccc45)CC3)cc2N1 | 0.76% | 0.68% | 2.12%
O=C(NC1CCCCC1)c1ccc(O)c(-c2cccc(C(F)(F)F)c2)c1 | 2.06% | 2% | 1.27%
Clc1cc(Nc2ncnc3cc(C#C[C@H]4CCCN4)sc23)cc2nc(Cc3ccccc3)[nH]c12 | 1.94% | -0.56% | -1.61%
COc1ccc(-c2cccc(NC(=O)c3ccc(Cl)cc3)c2)cc1CNC(C)C | 3.8% | 2.1% | -1.5%
O=C(Nc1ccc(CCNCCCc2ccccc2)cc1)Nc1ccc(Cl)c(Cl)c1 | -0.55% | -0.63% | -1.86%
COc1ccc2nc3cc(Cl)ccc3c(Nc3ccc(C(=O)O)cc3)c2c1 | 5.95% | -1.31% | 0.06%
O=C(NC1CCN(c2ncc(C(F)(F)F)cc2Cl)CC1)c1cccs1 | -1.13% | -1.85% | -3.08%
CCCCNC(=O)C(C)NC(=O)c1ccc(O)c(-c2ccc(Cl)c(Cl)c2)c1 (stereo unspecified) | -0.19% | -0.53% | 0.05%
NC12CC3CC(CC(C3)C1)C2 | 5.47% | 5.42% | 4.45%
O=c1[nH]ccc2nc(N[C@@H]3CCNC3)nc(Nc3ccc4c(c3)S(=O)(=O)CC4)c12 | 5.93% | 1.38% | 4.85%
CN(Cc1cccc(O)c1)C1CCN(c2cc(NC(=O)c3cccc(F)c3)ccn2)CC1 | 0.01% | 1.18% | 1.33%
NC1=NC(c2ccccc2)(c2cccc(O)c2)C(=O)N1CCCc1ccccc1 (stereo unspecified) | 10.4% and 2.82% | 10.4% and 1.45% | 6.85% and 0.63%
Cc1cccc2nc(-c3cccc(-c4cccc(NC(=O)Nc5ccc(Cl)cc5)c4)c3)[nH]c12 | -3.06% | -0.68% | -1.91%
Cc1cc(C(=O)Nc2ccc(-c3ccccc3)cc2)no1 | 2.6% | 0.53% | 0.52%
C[C@@H]1CN(C(c2cccc(O)c2)c2cccc(C(=O)N(C)c3cccc(F)c3)c2)[C@@H](C)CN1C(c1cccc(O)c1)c1cccc(C(=O)N(C)c2cccc(F)c2)c1 (stereo partly specified) | 3.79% | 2.73% | 2.45%
Cc1c(NCCCNCc2cc(Cl)cc(Cl)c2Cl)[nH]c2ccccc2c1=O | 10.6% | 9.36% | 8.22%
O=C(/C=C/c1ccc(Cl)c(Cl)c1)NCCCCN1CCCN(C(=O)Nc2ccc(F)c(Cl)c2)CC1 | 3% | 1.91% | -0.33%
Cc1noc(C)c1C(=O)N1CCc2cc3nccc(N4CCN5CCC[C@H]5C4)c3cc21 | 0.08% | 1.27% | -0.53%
C[C@@H](Oc1cc(-n2cnc3cc(SCCN4CCN(C)CC4)ccc32)sc1C(N)=O)c1ccccc1Cl | 35.4% | 40.9% | 23.6%
O=C(Nc1cccc(-c2ccc(-c3nc4cc(C(F)(F)F)ccc4[nH]3)cc2)c1)c1c[nH]cn1 | 5.73% | 5.19% | 0.52%
O=C(Nc1cccc(-c2ccc(-c3nc4cc(C(F)(F)F)ccc4[nH]3)cc2)c1)c1ccncc1 | 6.22% | 0.73% | 5.09%

Compound | inhibition [1] | inhibition [2] | inhibition [3]
CC(C)CCNC(=O)C1Cc2c([nH]c3ccc(Br)cc23)C2(CCN(Cc3ccccc3)CC2)N1 (stereo unspecified) | 104% | 103% | 94.2%
Cc1ccc(Cn2nc(Cl)c(N3CCCNCC3)cc2=O)cc1NC(=O)Nc1ccc(-c2ccccc2)cc1 | -1.89% | 1.72% | -1.28%
CCCN1CCC(NCc2cn(C)nc2-c2ccc(Oc3ccccc3)cc2)CC1 | 10.8% | 11% | 11.5%
COc1ccc2oc(=O)c(C#N)c(O)c2c1 | -0.47% | -0.32% | 0.54%
c1cncc(CNc2ncc(-c3ccsc3)c(-c3nccs3)n2)c1 | 5.96% | 8.95% | 7.02%
COc1cccc(NC(=O)Nc2cc(C)nc3ccccc23)c1 | 4.17% | 3.94% | 2.43%
Cc1ccc(-c2cncc(-c3cc(NC4CCN(Cc5ccccc5)CC4)nc(-c4ccccc4)n3)c2)cc1 | 2.11% | 2.36% | 1.96%
O=C(O)CCc1ccc(-c2c[nH]c3ncc(-c4ccc5ncccc5c4)cc23)cc1 | 10.2% | 8.63% | 5.55%
O=c1cc(NCCC(CNCc2cc3ccccc3o2)NCc2cc(Br)cc(Br)c2)[nH]c2ccccc12 (stereo unspecified) | 0.2% | 0.33% | 2.33%
CN1CCN(CC(=O)Nc2ccc(-c3cccc(-c4nc5cc(F)ccc5[nH]4)c3)cc2)CC1 | -0.65% | 0.74% | -1.87%
CCCc1cn2c3c(cc(C(=O)N[C@@H](Cc4ccccc4)[C@H](O)CNC4CCCCC4)cc13)N(CC)S(=O)(=O)CC2 | 0.5% | 0.94% | -0.79%
c1cc(CN2CCCCC2)cc(-c2csc(-c3nc4ccccc4[nH]3)c2)c1 | 5.65% | 4.57% | 2.67%
CC1(CCCCN2CCC(Oc3ccc(F)cc3F)CC2)C(=O)Nc2ccccc21 (stereo unspecified) | 3.9% | 3.15% | 5.35%
Fc1ccc2ncc(Cl)c(CCN3CCC(NCc4cc5c(cn4)OCCO5)CC3)c2c1 | 11% | 11.7% | -0.41%
COCCNC(=O)c1ccc(OC2CCN(Cc3ccc(F)c(F)c3)CC2)c(Cl)c1 | 0.95% | 1.83% | -2.21%
CN(N=Cc1ccccc1)C(=N)NCCCC#Cc1cccc(CN2CCCC2)c1 | 11.4% | 6.82% | 1.72%
COc1ccc2c(c1)CC1CN(CCCCNC(=O)c3ccc(NC(=O)c4cc(Cl)cc(Cl)c4)cc3)CCN1C2 (stereo unspecified) | 3.25% | 4.38% | 3.79%
Cc1ccc(Nc2nc3cc(Nc4ccnc(Nc5ccc(CS(C)(=O)=O)cc5)n4)ccc3o2)cc1 | 9.35% | 9.37% | 5.97%
CCCC(C)NC(=O)[C@H](CC1CCCCC1)NC(=O)c1ccc(O)c(-c2cccc(C(F)(F)F)c2)c1 (stereo partly specified) | -1.37% | 3.47% | 0.42%
O=C(NCc1ccccc1[S+]([O-])c1ccccc1CO)C(F)(F)F (stereo unspecified) | -1.33% | -0.32% | 0.55%
Cc1ccc(CN2CCC(Oc3cccc(NC(=O)c4ccc(C(F)(F)F)cc4)c3)CC2)cc1 | 5.11% | 0.79% | 3.6%
CC(Sc1nnc(-c2cccs2)[nH]1)C(=O)c1c[nH]c2ccccc12 (stereo unspecified) | 0.9% | 1.35% | 0.63%
CCCN/C=N/c1cc(-c2csc(NC(=N)N)n2)cc([N+](=O)[O-])c1 | -0.32% | -0.62% | -2.26%
CCOc1ccc(N(CC)S(=O)(=O)c2cc(Br)cc3c2N(C(=O)C2CC2)CC3)cc1 | 2.96% | 2.04% | 1.74%

Compound | inhibition [1] | inhibition [2] | inhibition [3]
COc1cc(Cc2cnc(N)nc2N)ccc1OCC(=O)Nc1ccc(C)cc1 | 8.4% | 9.26% | 8.92%
CS(=O)(=O)c1cccc(-c2cnc(N)c3cc(-c4cccc(F)c4)ccc23)c1 | 1.57% | 1.63% | 0.94%
CCCC(C(=O)OCCN(CC)CC)(c1ccc(Cl)cc1)c1ccc(Cl)cc1 | 4.77% | 5.49% | 7.04%
COc1ccc2[nH]ccc(=NN=Cc3ccccc3F)c2c1 | 7.58% | 7.67% | 7.56%
CN1CCC(N2CCN(Cc3cccc(-c4ccc(-c5nc6cc(F)ccc6[nH]5)cc4)c3)CC2)CC1 | 2.43% | 3.05% | 2.66%
Cc1ccc2c(Cl)c(C(=O)N3CC(C)OC(C)C3)sc2c1 (stereo unspecified) | 0.22% | 1.09% | 3.43%
O=C(Nc1cccc(N2CCC(NCCCc3ccncc3)CC2)c1)c1cccc(C(F)(F)F)c1 | 3.33% | 5.68% | 4.83%
O=C1Nc2cccc3c2C1(CCCCCN1CCC(c2c[nH]c4ccncc24)CC1)CCC3 (stereo unspecified) | 1% | 2.45% | -0.95%
NS(=O)(=O)c1cccc(-c2ccc3ncc(N4CCOCC4)nc3c2)c1 | 1.24% | 2.84% | -0.09%
COc1ccccc1Cn1ccnc1SCC(=O)Nc1cc(C(F)(F)F)ccc1Cl | -2.21% | -2.15% | -1.55%
COc1cc2ncnc(Nc3ccc(OC(F)(F)c4ccccc4)cc3)c2cc1OC | 9.55% | 10.8% | 7.93%
CN1CCC(NCc2ccc(-c3cccc(S(=O)(=O)NCCc4ccccn4)c3)cc2)CC1 | 0.27% | -0.63% | 1.83%
CCN(CC)CC(O)Cc1c2ccc([N+](=O)[O-])cc2nc2cc(OC)c(OC)cc12 (stereo unspecified) | 0.42% | 1.89% | -1.11%
CC(C)N(Cc1cnc2nc(N)nc(N)c2n1)c1ccc(Cl)c(Cl)c1 | 1.77% | 1.12% | 1.16%
COc1cccc(CNC[C@@H](O)[C@H](Cc2ccccc2)NC(=O)c2cc(C3CCCC3)cc(N3CCCCS3(=O)=O)c2)c1 | 0.71% | 1.78% | 0.92%
COCCNCc1cccc(-c2ccc(CNC3CCN(Cc4ccccc4)CC3)cc2)c1 | 1.41% | 3.3% | 4.63%
Cc1ccc(-c2cc(C(=O)Nc3ccc(S(=O)(=O)N4CCCCC4)cc3)[nH]n2)c(O)c1 | 0.86% | 1.9% | -0.53%
O=C(Nc1ccccc1Cl)c1cc2ccccc2cc1O | -2.32% | -1.17% | -0.43%
O=C(C=Cc1ccc(Cl)c(Cl)c1)NCCCCCN1CCC(CCNS(=O)(=O)c2ccc(Br)cc2)CC1 | 2.45% | 1.43% | 2.53%
CC(CN1CCN(C)CC1)C(=O)Nc1ccc(-c2cccc(-c3nc4cc(F)ccc4[nH]3)c2)cc1 (stereo unspecified) | 2.46% | 2.1% | 5.11%
Cn1nc(-c2cccc(CNCc3ccccc3)c2)c2cnc(NC3CCCC3)nc21 | -0.97% | 0% | -1.01%
N=C(Nc1nc(-c2ccccn2)cc2ccccc12)c1cccc(Cl)c1 | 50.7% | 48.7% | 18.1%
CS(=O)(=O)NCCCNCc1cccc(-c2ccc(-c3nc4cc(C(F)(F)F)ccc4[nH]3)s2)c1 | 1.55% | 2.21% | 1.74%
CCc1ccnc2c(N3CCCC3=O)cc(C(=O)N[C@@H](Cc3ccccc3)[C@H](O)CNC3CCOCC3)cc12 | 3.63% | 0.4% | 0.64%
